Source: PubChem BioAssay AID624364 (Broad Institute, 2012)
Entries with a potency or affinity are not part of this list. Activity calls are given as the source filed them.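 The calls were made as follows: active = compounds lowering ATP signal whose fitted half-maximal concentration is at most twice the top tested dose; inconclusive = flat fit with 30 to 70% loss, or bad fit; inactive = the rest.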

Assay: A375 melanoma cell viability loss, dose response, counter-screen for MITF inhibitor project, CellTiter-Glo luminescence, dry powder, set 4 (AID 624364)
Settings: CellTiter-Glo ATP luminescence, 24 h; series mostly up to 35 µM

SMILES	outcome
CN1CCN(C2=C(NS(=O)(=O)c3cccs3)C(=O)c3ccccc3C2=O)CC1	inactive
O=C(NC1=C(N2CCN(c3ccccc3)CC2)C(=O)c2ccccc2C1=O)c1ccccc1	inactive
COc1ccc(C2=C(NC(=O)c3ccc(OC)cc3-c3cccc(OC)c3)C(=O)c3ccccc3C2=O)cc1	inactive
C=CCNC1=C(NCCCN2CCOCC2)C(=O)c2ccccc2C1=O	inactive
C=CCNC1=C(NCC=C)C(=O)c2ccccc2C1=O	inactive
